Measurements taken from publication PMC5540273 (PLoS ONE, 2017).

How the values were obtained:
Conditions in all cases: concentration: 1 μM, replicates: in singlicate; n = 1
YANK3 = system: T1, YANK3
T1 construct: gene STK32C

YES = system: T2, YES
T2 construct: gene YES1

YSK1 = system: T3, YSK1
T3 construct: gene STK25

YSK4 = system: T4, YSK4
T4 construct: gene MAP3K19

ZAK = system: ZAK
ZAP70 = system: ZAP70
p38-alpha = system: T5, p38-alpha
T5 construct: gene MAPK14

p38-beta = system: T6, p38-beta
T6 construct: gene MAPK11

p38-delta = system: p38-delta
p38-gamma = system: T7, p38-gamma
T7 construct: gene MAPK12
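Also: KINOMEscan kinase panel screen.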

SMILES | %Inh (YANK3) [%] | %Inh (YES) [%] | %Inh (YSK1) [%] | %Inh (YSK4) [%] | %Inh (ZAK) [%] | %Inh (ZAP70) [%] | %Inh (p38-alpha) [%] | %Inh (p38-beta) [%] | %Inh (p38-delta) [%] | %Inh (p38-gamma) [%]
Cc1c2ccc(N(C)c3ccnc(Nc4cccc(S(N)(=O)=O)c4)n3)cc2nn1Cc1ccccc1.Cl.Cl [GW787226] | 0 | 50 | 24 | 25 | 17 | 0 | 0 | 2 | 0 | 35
Cc1nnc(-c2ccc3occ(-c4ccc(C(C)O)cc4)c3c2)o1 (stereo not drawn) | 0 | 3 | 0 | 19 | 46 | 1 | 10 | 13 | 0 | 1
Cc1cccc(Cn2ccn3c(=O)cc(N4CCOCC4)nc23)c1 [GSK2297542] | 16 | 19 | 17 | 12 | 17 | 0 | 27 | 0 | 36 | 51
c1ccc(-c2n[nH]cc2-c2ccnc3ccccc23)nc1 [GW271431] | 18 | 21 | 1 | 28 | 28 | 0 | 29 | 0 | 52 | 0
COc1cc2c(cc1OC[C@@H](O)CO)ncc1c3ccc(C#N)cc3[nH]c21 | 0 | 0 | 0 | 90 | 1 | 0 | 5 | 15 | 0 | 18
COc1cc(Nc2nccc(N3CCC(NC(=O)c4cccc(NC(C)=O)c4)C3)n2)cc(OC)c1OC (stereo not drawn) [GSK1379754] | 0 | 18 | 3 | 19 | 0 | 0 | 0 | 0 | 0 | 0
Cc1ccc(NC(=O)c2ccnc(N3CCN(C)CC3)c2)cc1-c1ccc(C(=O)NCC2CC2)cc1 [GW775604] | 0 | 0 | 19 | 0 | 0 | 0 | 32 | 35 | 10 | 0
Cc1ccc(C(=O)NCC(N)=O)cc1-n1c(C)cc(OCc2ccc(F)cc2F)c(Br)c1=O | 6 | 16 | 0 | 0 | 24 | 0 | 100 | 100 | 18 | 8
O=c1cc(N2CCOCC2)nc2n(Cc3cccc(Cl)c3Cl)c(C3CC3)nn12 [GSK2358994] | 0 | 9 | 0 | 0 | 12 | 10 | 0 | 8 | 4 | 23
Fc1ccc(-c2ncn(CCCN3CCOCC3)c2-c2ccccn2)cc1 [SB-211742] | 0 | 0 | 0 | 0 | 0 | 3 | 2 | 0 | 2 | 23
O=C1Cc2cc(Nc3nc(NCc4cccc(S(=O)(=O)C(F)(F)F)c4)ncc3C(F)(F)F)ccc2N1 | 0 | 8 | 10 | 25 | 1 | 9 | 22 | 0 | 15 | 0
Fc1ccc(-c2nn3c(OCC(F)(F)F)cccc3c2-c2ccncc2)cc1 [GW514784] | 0 | 11 | 17 | 0 | 17 | 0 | 99.9 | 40 | 22 | 1
O=C(NCCCN1CCOCC1)c1cccc(Nc2nccc(Nc3ccc(Oc4ccccc4)cc3)n2)c1 [GW663929] | 1 | 84 | 22 | 26 | 47 | 6 | 11 | 0 | 18 | 0
N#Cc1ccc(-c2cc(-c3c[nH]nc3-c3ccccn3)ccn2)cc1 [GW693028] | 6 | 13 | 0 | 33 | 15 | 0 | 30 | 0 | 22 | 0
CC(=O)Nc1ccc(COc2ccc(Nc3ccnc4cc(-c5ccccn5)ccc34)cc2)cc1.Cl [GW440148] | 0 | 23 | 18 | 18 | 73 | 0 | 28 | 0 | 40 | 0
CCc1ccnc(/C=C/c2n[nH]c3cc(Sc4ccccc4C(=O)NC)ccc23)c1 | 0 | 4 | 0 | 60 | 37 | 20 | 0 | 0 | 7 | 7
Cc1nnc(-c2ccc(C)c(-c3ccc(C(=O)Nc4ccc(NS(C)(=O)=O)cc4)cc3)c2)o1 [GW702865] | 17 | 11 | 0 | 0 | 0 | 15 | 99.7 | 70 | 17 | 0
Fc1ccc(-c2ncn(CCCN3CCOCC3)c2-c2cccnc2)cc1 [SB-211743] | 0 | 0 | 0 | 22 | 0 | 0 | 0 | 0 | 0 | 48
C[C@@H](Oc1cc(-n2cnc3ccc(NC(=O)NC(C)(C)C)cc32)sc1C(N)=O)c1ccccc1Cl [GSK346294] | 12 | 3 | 0 | 3 | 0 | 6 | 32 | 0 | 30 | 2
O=C(c1ccc(-c2cc(-c3c[nH]nc3-c3ccccn3)ccn2)cc1)N1CCOCC1 [GW812171] | 0 | 0 | 0 | 0 | 29 | 0 | 20 | 8 | 0 | 0
O=c1cc(N2CCOCC2)nc2n(Cc3cccc(C(F)(F)F)c3)ccn12 [GSK2297543] | 0 | 9 | 0 | 0 | 8 | 0 | 0 | 0 | 21 | 11
